Screening results as filed in PubChem.
Shown are actives, neighbours in structure and some others; about 10% of the full set was active somewhere.
ALDH1A1 block – qHTS Assay for Inhibitors of Aldehyde Dehydrogenase 1 (ALDH1A1). Aldehyde dehydrogenase 1A1 (Homo sapiens), P00352. actives 7.3% (n = 220,000). Potency, µM (doses to about 75.3 µM), without a hit: at the highest dose activity, negative = inhibition, actives largely listed as inhibitors. Purified ALDH1A1, NADH fluorescence, propionaldehyde substrate;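 also: potency is read from the fitted curve at half-maximal effect; plate controls were no enzyme wells and a reference inhibitor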
Target sequence (P00352 whole entry, looked up): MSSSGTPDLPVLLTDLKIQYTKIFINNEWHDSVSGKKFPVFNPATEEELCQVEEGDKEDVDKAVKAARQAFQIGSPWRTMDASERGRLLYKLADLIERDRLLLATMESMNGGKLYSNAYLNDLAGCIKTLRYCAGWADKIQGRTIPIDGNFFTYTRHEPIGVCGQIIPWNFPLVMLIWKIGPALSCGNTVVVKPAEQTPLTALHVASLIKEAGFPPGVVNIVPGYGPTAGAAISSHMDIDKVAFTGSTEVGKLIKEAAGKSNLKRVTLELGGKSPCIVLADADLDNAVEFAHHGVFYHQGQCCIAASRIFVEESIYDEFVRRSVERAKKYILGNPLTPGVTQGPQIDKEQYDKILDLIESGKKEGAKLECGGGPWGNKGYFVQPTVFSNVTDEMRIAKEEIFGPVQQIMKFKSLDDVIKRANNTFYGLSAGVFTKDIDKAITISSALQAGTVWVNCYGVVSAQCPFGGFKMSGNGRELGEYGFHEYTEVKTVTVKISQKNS
LMNA splice mod – qHTS Assay for Modulators of Lamin A Splicing. HeLa LMNA splicing GFP/RFP minigene ratio, 48 h. Potency, µM (doses to about 46.1 µM), for the others: at the highest dose ratio change, negative = inhibition, hits mostly inhibitors. actives 0.01% (n = 200,000). AID 1487, 2009; active = well fitted inhibition curve with a large enough effect in the signal ratio, with a control signal flat, not every such curve was filed as active; inconclusive = small, poorly fitted or top-dose-only effect, or effect the other way, or a change in a side signal; the % refers to the signal ratio; also: potency is read from the fitted curve at half-maximal effect
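Read-out is the ratio of GFP to DsRed2 object intensity, acquired by 488 nm laser-scanning cytometry on HeLa lamin A-EGFP minigene reporter cells. Compound incubation 48 hrs at 37 °C in Opti-MEM with 2% FBS; DMSO 0.5% final.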
HPGD block – qHTS Assay for Inhibitors of HPGD (15-Hydroxyprostaglandin Dehydrogenase) | purified HPGD, NADH fluorescence kinetic, PGE2 substrate | Potency, µM, without a hit: at the top dose activity change, negative = inhibition, hits mostly inhibitors | actives 4.3% (n = 150,000); also: potency is read from the fitted curve at half-maximal effect
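20 nM HPGD preincubated 15 min at room temperature with compound in 50 mM Tris-HCl pH 8, 0.01% Tween 20. Started with 1 mM NAD+ and 30 uM prostaglandin E2; NADH fluorescence (360/450 nm) read 5 times over 30-s intervals, last minus first.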
PNC inhibitor – High Content Assay for Compounds that inhibit the Assembly of the Perinucleolar Compartment; actives 3.1% (n = 140,000); PC3M PTB-GFP, PNC prevalence imaging, 16 h; hits give low values; activity change (PNC), negative = inhibition, % at 10 µM; AID 2417, 2010;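 active = readout at or below -70, meaning at least 70% loss of cells showing the perinucleolar compartment, a nuclear body marking cancer cells; inconclusive = readout between -30 and a set limit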;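 also: plate controls were DMSO wells for no effect and camptothecin positive control wells for full effect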
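Compounds are pinned in duplicate onto adhered PC3M cells stably expressing GFP-tagged PTB and incubated 16 h at 37 C. Cells are then fixed, nuclei stained with Hoechst, and PNC-positive cells counted.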
ALOX12 inhib – qHTS Assay for Inhibitors of 12-hLO (12-human lipoxygenase); purified 12-hLO, xylenol orange hydroperoxide absorbance; Potency, µM (doses to about 57.1 µM), for the others: top-dose activity change, negative = inhibition, most hits filed as inhibitors; Polyunsaturated fatty acid lipoxygenase ALOX12 (Homo sapiens), P18054; actives 0.12% (n = 150,000); AID 1452, 2008; active = well fitted inhibition curve with a large enough effect; inconclusive = small, poorly fitted or top-dose-only effect; also: potency is read from the fitted curve at half-maximal effect; nearly all actives have a fitted effect of over 55% in size
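Hydroperoxide output read as Fe(III)-xylenol orange absorbance, 573-to-405 nm ratio, after 30 min reaction with 40 uM arachidonic acid. Enzyme: 150 nM purified human 12hLO, 15 min compound preincubation; 25 mM Hepes pH 7.0, room temperature.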
The depositor's hits bear a star; ? = inconclusive; . = no result given; [ ] = dose if it differs, or a comment. Unless noted, calls follow the shape of the dose curve; as a rule, active = well fitted inhibition curve with a large enough effect (not every such curve was filed as active); inconclusive = small, poorly fitted or top-dose-only effect, or another doubt; inactive = no such curve, though single readings can be large or run the other way. Unless noted, % is scaled to controls: 0 for no effect and ±100 for the full control effect.

SMILES	ALDH1A1 block	LMNA splice mod	HPGD block	PNC inhibitor	ALOX12 inhib
COc1ccc(-c2nnc3sc(COc4ccccc4)nn23)cc1	-6%	?	-17%	35	-2%
CC(C)(C)C1CCc2onc(C(=O)Nc3cccnc3)c2C1 (stereo unspecified)	-1%	4%	-2%	-6	-6%
CCC1CCCCN1C(=O)CSc1n[nH]c(-c2ccccc2)n1 (stereo unspecified)	.	-2%[46 µM]	.	.	.
COc1cccc(-c2nc(NCCN3CCOCC3)c3ccccc3n2)c1	2%	-23%	.	.	.
CN[C@H]1[C@@H](O)[C@@H](NC)[C@@H]2O[C@@]3(O)C(=O)C[C@@H](C)O[C@H]3O[C@H]2[C@H]1O	-3%[20.9 µM]	?	-2%	.	3%[25.6 µM]
COc1ccc(C(c2nnnn2CC2CCCO2)N2CCN(c3ccc(F)cc3)CC2)cc1 (stereo unspecified)	-6%	6%	-13%	-86*	-3%
COCCNC(=O)/C(C#N)=C/c1ccccc1Br	-8%	?	.	.	.
Cc1ccc(C(=O)c2c[nH]cc2-c2ccccc2)cc1	4%	-1%	-13%	19	-10%
CNC(=O)C1=C(C)NC(=S)NC1c1cccs1 (stereo unspecified)	-2%	.	.	.	.
Cc1cccc2cc(CNCc3ccccc3)c(Cl)nc12	3%	-2%[46 µM]	.	.	.
CCc1ccc(NC(=O)c2cnn(-c3ccccc3)c2C)cc1	9%	-6%	2.5µM*	41	2%
CCOc1cc(/C=N/OC(C)=O)ccc1OCc1ccccc1	?	2%[46 µM]	.	.	.
N#CC(C#N)=C(N)/C(C#N)=C/c1ccc2[nH]ccc2c1	13µM*	.	.	.	.
CC(=O)N(C)c1ccc(NS(=O)(=O)c2cc(Cl)ccc2Cl)cc1	15%	?	.	.	.
CSC1=C(C#N)C(c2cccc(Br)c2)CC(=O)N1 (stereo unspecified)	5%	-6%	-15%	-1	-1%
CC(C)C[C@H](NC(=O)[C@H](Cc1ccccc1)NC(=O)CNC(=O)CNC(=O)[C@@H](N)Cc1ccc(O)cc1)C(=O)N[C@@H](CCCN=C(N)N)C(=O)N[C@@H](CCCN=C(N)N)C(=O)N[C@@H](CCC(N)=O)C(=O)N[C@@H](Cc1ccccc1)C(=O)N[C@@H](CCCCN)C(=O)N[C@H](C(=O)N[C@H](C(=O)N[C@H](C(=O)O)[C@@H](C)O)C(C)C)C(C)C	7%	.	.	.	.
O=C(Nc1ccc(N2CCN(C(=O)c3ccccc3)CC2)cc1)c1ccc([N+](=O)[O-])o1	11µM*	?	.	.	.
C=CCN(CC=C)S(=O)(=O)c1ccc(NC(=S)NC(=O)c2ccco2)cc1	22µM*	?	-14%	-18	-25%
CN(C)c1nc(N(C)C)nc(N(C#N)CN2C(=O)c3ccccc3S2(=O)=O)n1	20µM*	.	.	.	.
COc1cccc(Nc2ncc3nc(CCc4ccccc4)c(=O)n(C[C@H]4CCCO4)c3n2)c1	25µM*	.	?	.	-6%
Cc1cc(Cl)ccc1OC(C)C(=O)Nc1ccccc1N1CCOCC1 (stereo unspecified)	3%	?	-4%	-104*	-5%
Oc1ccccc1	12%	.	-10%	.	2%
CCOc1ccc(NS(=O)(=O)c2ccc(SC)cc2)cc1	11µM*	?	-5%	-14	-7%
COC(=O)c1cc2occc2n1Cc1c(F)cccc1Cl	13µM*	22%	-28%	-12	-6%
Cc1cccc(NS(=O)(=O)c2cc(C(=O)O)ccc2Cl)c1	-3%	.	-8%	.	3%
SMILES	ALDH1A1 block	LMNA splice mod	HPGD block	PNC inhibitor	ALOX12 inhib
Cc1ccc(NC(=O)CCC(=O)c2cccs2)cc1	?	2%	-11%	-22	7%
Cc1[nH]c(C)c(Cl)c(=O)c1Cl	-3%	?	2%	.	-2%
CC(C)(C)C1=CC(=O)C(=O)C(C(C)(C)C)=C1	2.8µM*	?	4µM*	-5	-9%
CCN1CCCc2cc(CN(CCN3CCOCC3)C(=S)Nc3ccc(C)cc3)ccc21	6.3µM*	-3%[46 µM]	.	.	.
CCc1nnc(NC(=O)CSc2nnc(-c3ccncc3)n2C)s1	1%	0%	-9%	-100*	-1%
Cc1cccc(N2C(=O)CN(Cc3sccc3C)C2=S)c1	-1%	?	14µM*	-16	-2%
CCOC(=O)CNC=C(C(=O)OCC)C(=O)OCC	0%	-8%	-14%	-96*	-2%
O=C(c1cc2ccccc2o1)N1CCCCCC1	?	-13%	7.9µM*	250	12%
Cc1ccc(N2C(=O)CS/C2=C(\C(Cl)=C(Cl)Cl)[N+](=O)[O-])cc1	20µM*	4%	-2%	18	?
O=C(O)c1ccc(COc2ccc(CO)cc2Cl)cc1	15%	-9%	16µM*	21	-2%
CC(CCc1ccccc1)NC(=O)CN1CCSc2ccccc21 (stereo unspecified)	13µM*	.	.	.	.
CC(=O)Nc1ccc(S(=O)(=O)N2CCSC2C(=O)O)cc1 (stereo unspecified)	18µM*	-6%	-14%	1	13%
NC1=NC(=O)C(Cc2ccccc2)S1 (stereo unspecified)	-1%	6%[46 µM]	.	.	.
CC(C)NC(=O)NC(=O)COC(=O)c1ccc(S(=O)(=O)Nc2ccccc2)cc1	18%	-15%[46 µM]	.	.	.
Cc1ccc(CSCCNC(=O)CCSc2ccccc2)cc1	?	-6%[0.0737 µM]	?	-29	4%
O=[n+]1c2c(n([O-])c3cc(Br)ccc31)CCCC2	-6%	-14%	-10%	-27	-1%
Cc1cc(C(=O)CN(Cc2ccc(F)cc2)S(=O)(=O)c2ccc3c(c2)OCCO3)c(C)n1C	?	?	-12%	-22	-10%
Cc1ccc(NC(=O)C2C3/C=C\CCCCC32)cc1 (stereo unspecified)	2%	-7%	-2%	-81*	-4%
O=C(Nc1nnc(-c2ccco2)o1)c1ccc(S(=O)(=O)N2CCCC2)cc1	35µM*	0%[9.22 µM]	.	.	.
CCC(=O)OCn1nnc2ccccc2c1=O	-2%	11%[9.22 µM]	.	.	.
CC(=O)c1ccc(Oc2cc(-c3ccccc3)nc(-c3ccccc3)n2)cc1	0%	-9%	-11%	39	4%
COCCNC(C(=O)Nc1cc(Cl)cc(Cl)c1)c1ccccc1 (stereo unspecified)	14µM*	0%	-10%	-9	-7%
O=C(CSc1n[nH]c(-c2cccnc2)n1)Nc1ccccc1	1%	0%	10µM*	-30	2%
COc1cn(CC(=O)Nc2cccc(C)c2)c(CN2CCCCC2)cc1=O	.	2%[46 µM]	.	.	.
CCc1ccc(CN2CCc3nc(N4CCN(c5ccccc5F)CC4)ncc3C2)cc1	.	-2%[46 µM]	.	.	.
